Reference: ChEMBL document CHEMBL4513216, “Probing the Open Global Health Chemical Diversity Library for Multistage-Active Starting Points for Next-Generation Antimalarials” (ACS Infect Dis, 2020)
Among all 69,000 compounds or so, about 8,600 (12%) showed an effect of 50% or more. Only a selection was taken, and strong results are over-represented in it overall.

tested on: Plasmodium berghei; assay: Screen against P. berghei liver stage (PbLuc), transformed with Luciferase, at 10uM; type: functional, HepG2; conditions: tested at 10 uM

| SMILES | INHIBITION |
| --- | --- |
| COc1cc(/C=C/c2ncc(C(=O)O)s2)cc(Cl)c1OC | 41.5% |
| c1ccc(Cn2cc3c(n2)C(CNCc2ccco2)OCC3)nc1 (stereo not drawn) | -4.86% |
| Nc1cnn(CC(=O)N2CCCCC2)c1 | 34% |
| Cn1cccc1C(=O)N1C[C@@H]2C[C@@H](c3nc(C4CC4)cs3)O[C@@H]2C1 | -5.08% |
| COc1cccc(S(=O)(=O)CCN2CCC3(CC2)OCCO3)c1 | 60% |
| CN1C(=O)C2(CCN(CC3CCC3)C2)c2ccccc21 (stereo not drawn) | 88.2% |
| CCC[C@H]1CN(c2nccc(NCC)n2)C[C@@H]1NS(=O)(=O)N(C)C | 48.7% |
| COCCN1C[C@H]2[C@@H](C1)N(Cc1cnn(C)c1)CC[C@H]2OC | -4.88% |
| CN1CCCc2cc(CNC(=O)c3cccnc3O)ccc21 | -18.8% |
| CCCOC(=O)N1CCC(c2nnc(Cn3cccn3)n2C2CC2)CC1 | -35.9% |
| CCOC(=O)C1CCCN(c2nccc(-n3nc(C)cc3C)n2)C1 (stereo not drawn) | 1.74% |
| Cc1nc(C(C)NC(=O)c2cn(C/C=C/c3ccccc3)nn2)n[nH]1 (stereo not drawn) | 29.1% |
| Cc1cc(C)c(CNC(=O)NCC2COc3ccccc3C2)c(=O)[nH]1 (stereo not drawn) | 17.5% |
| O=C(Cc1ccc2c(c1)OCO2)N1CCN(c2ccncc2)CC1 | 49% |
| Cc1cc(Oc2ccccc2F)nc(C2CCCCN2)n1 (stereo not drawn) | 10.9% |
| Cc1nn(C)cc1C1=NS(=O)(=O)N(C)C(C(=O)Nc2ccc(Cl)cc2)=C1 | 77.7% |
| Cc1csc(N2CCN(C(=O)C3(C#N)CCCC3)CC2)n1 | -9.75% |
| O=C1C(NS(=O)(=O)c2cccc(F)c2)CCN1Cc1ccccc1 (stereo not drawn) | -5.25% |
| CCc1nc(CN(C(C)=O)C2CCN(Cc3cnc(C)cn3)C2)no1 (stereo not drawn) | 12.4% |
| CC(C)c1cc(N2CCC(N(C)C)C2)n2nccc2n1 (stereo not drawn) | 53.9% |
| CN1CCN(Cc2ccccc2CNC(=O)c2ccc(Br)cc2)CC1 | 33.2% |
| Cc1nc(COCc2cnc3n2CCN(C2CCC2)C3C)cs1 (stereo not drawn) | -12.6% |
| C[C@H](O)c1cnn(-c2ccccc2)c1 | -13.1% |
| CN(C)C(C(=O)N1CCN(CCn2cccc2)CC1)c1cccc(F)c1 (stereo not drawn) | 44.7% |

| SMILES | INHIBITION |
| --- | --- |
| CCc1cnc(C)nc1NCCC(=O)N1CCC(C)CC1 | -21.1% |
| CNc1ccc(CC2CCCN(Cc3c[nH]cn3)C2)nn1 (stereo not drawn) | 36.9% |
| CC(=O)N1Cc2ccccc2OC2(CCN(C(=O)C3CC3)CC2)C1 | 37.8% |
| CSCC(=O)NC1(c2cccc(Cl)c2)CC1 | 8.41% |
| Cc1cc(C)c(CNC(=O)N2CCCC2c2ccccn2)c(=O)[nH]1 (stereo not drawn) | -14.7% |
| Cc1ccc(CN[C@@H]2CO[C@H](CNS(=O)(=O)c3ccccc3)[C@H]2O)cc1 | 27.5% |
| c1csc(-c2nc(CN3CCCC3Cn3cccn3)co2)c1 (stereo not drawn) | 17.5% |
| N#Cc1cccc(OCC(=O)N(Cc2ccsc2)C2CC2)c1 | 54.5% |
| CC(C)c1nc2c(n1C)CCN(CC(=O)Nc1ccncc1)C2 | 11.6% |
| Cc1csc(C(Cc2ccsc2)NC(=O)Cn2cccnc2=O)n1 (stereo not drawn) | 34% |
| Cc1nc(C)n(CC2CN(Cc3nc4ccccc4n3C)CCO2)n1 (stereo not drawn) | 22.3% |
| COCCN1C[C@@H]2[C@@H](OC)CCN(Cc3ccc(C)o3)[C@@H]2C1 | 15.4% |
| Cc1ccc(-c2c(-c3ccccc3)ncn2CCCN2CCOCC2)o1 | 20.1% |
| Nc1nc(CC(=O)N2CCCC(CCc3cccc(F)c3)C2)cc(=O)[nH]1 (stereo not drawn) | 7.3% |
| Cc1cc(C)n(CC2CCCN2C(=O)c2ccc3c(c2)OCCO3)n1 (stereo not drawn) | 15.2% |
| CC(=O)NCc1nnn2c1CN(c1ncc(C)cn1)CCC2 | 21.3% |
| COc1ccc(OC)c(CNCc2ccnc(N3CCCCC3)c2)c1 | 10.6% |
| Cc1cc(C)c2cc(CNCc3ccco3)c3nn(C)c(=O)n3c2c1 | 60.4% |
| COc1cc(C2SC(C)=Nc3c2c(=O)[nH]n3C2CCCC2)ccc1O (stereo not drawn) | 24.7% |
| CCNCCc1nc2cc(F)ccc2[nH]1 | 72.3% |
| NC(=O)C1CCN(CCc2ccc(NCc3cccnc3)cc2)CC1 | 25.3% |
| Cc1nccn1CCCn1cncc1-c1ccc2c(c1)CCC(C)N2C (stereo not drawn) | 87.7% |
| O=C(O)[C@@H]1CN(C(=O)CSCCN2CCCC2)C[C@H]1c1ccccc1 | 39.3% |
| O=C1CCC(c2nc(C3CCNCC3)no2)N1 (stereo not drawn) | 55.8% |

| SMILES | INHIBITION |
| --- | --- |
| CN(CC(=O)N1CCC(N(C)c2ccccc2)CC1)c1cnccn1 | 9.9% |
| CCc1onc(C)c1C(=O)N1CCC(c2cc3ncccc3cn2)CC1 | 17.1% |
| CCC(NC(=O)COC)c1ccccc1OCC(=O)N1CCCC1 (stereo not drawn) | -4.65% |
| Nc1nc2nc(C3CCCN(C(=O)c4cnccn4)C3)ccc2s1 (stereo not drawn) | 26.8% |
| O=C(NCC(F)(F)F)C1CSCN1S(=O)(=O)c1ccccc1F (stereo not drawn) | 52.3% |
| Cc1cc(-n2cccn2)ccc1CN1CCOCC(CN(C)C)C1 (stereo not drawn) | 62.2% |
| Cn1cc(CN2CCCC(CCc3ccc(F)cc3F)C2)cn1 (stereo not drawn) | 43% |
| CCCn1nc2c(cc1=O)CN(c1ncnc3sccc13)CC2 | 96.2% |
| O=C(c1c(F)cccc1F)N1CCOCC1 | 30.45% |
| O=C(c1cccc(F)c1)N1CC[C@@H]2CN(c3ncccn3)CCO[C@@H]2C1 | 48.6% |
| O=C(NCCNS(=O)(=O)C1CCCCC1)c1ccccc1 | 15.4% |
| N#CCCN(CC1CCCO1)C(=O)c1ccsc1 (stereo not drawn) | 57.9% |
| COCCOCC(=O)Nc1ccc(C)cc1Br | -5.51% |
| NC(=O)CN(CC1CCOC1)C1CC1 (stereo not drawn) | 9.16% |
| Cc1nc(CN2CCc3nc(NC(C)C)nc(C)c3C2)cs1 | 46.7% |
| CCCS(=O)(=O)N1CCC(Oc2ccc(C#N)cc2)CC1 | 25.8% |
| CCC[C@@H]1CN(C(=O)c2cc3ccccc3cc2O)C[C@H]1N(C)C | 51.5% |
| CN(C)Cc1cncc2c1CCN(Cc1cnn(C)c1)C2 | 59.8% |
| O=C1CN(C(=O)C2CCCCC2)CC(O)CN1Cc1ccco1 (stereo not drawn) | -11.1% |
| COCCN1CCCC(CCCc2ccccn2)(C(N)=O)C1 (stereo not drawn) | -58.7% |
| Cc1cccc(C(=O)N2CC[C@]3(C[C@H](OCc4ccccn4)CO3)C2)c1 | 71.9% |
| CCn1c(C2CCNCC2)nn(CCn2cncn2)c1=O | 32% |
| N#Cc1ccc(C(=O)N2C[C@H](OCc3cccnc3)[C@H]3COC[C@H]32)cc1 | -5.31% |
| Cn1cc(N2CC3(CCN(Cc4ccccc4)CC3)OCC2=O)cn1 | 14.1% |

| SMILES | INHIBITION |
| --- | --- |
| CCN1CCc2c(sc3c2C(=O)NC(C=Cc2ccccc2)N3)C1 (stereo not drawn) | 15.1% |
| CCN(CC)C(=O)COc1nc(C(C)C)no1 | 53.1% |
| Cc1nc(CN(C)C2CCN(Cc3ccc4ccccc4n3)C2)no1 (stereo not drawn) | 70.1% |
| O=C(c1cccc(F)c1)N1CCOC(c2nc(-c3ncccn3)no2)C1 (stereo not drawn) | 13.1% |
| Cc1nc2cc(C3CCOCC3)nn2c(NCC2COCCO2)c1C (stereo not drawn) | 32.75% |
| O=C1CC(c2cccs2)Cc2[nH]c(=O)c(C(=O)NC3CCCC3)cc21 (stereo not drawn) | 59.5% |
| c1ccc(-c2nc(CNCC3CCCN3c3cccnn3)co2)cc1 (stereo not drawn) | -17.7% |
| O=C(Nc1ccccc1)N1CCn2c(nnc2C2CCNCC2)C1 | 11.8% |
| COc1ccc(F)cc1-n1cnc(CCNC(C)=O)c1 | 35.1% |
| COc1ccc2cccc(CC(=O)NCCCc3n[nH]c(C)n3)c2c1 | -6.97% |
| Cc1nc2cc(C(=O)N3C[C@@H](C(=O)O)[C@H](C4CC4)C3)ccc2[nH]1 | 29.8% |
| O=C(NCc1ccccc1Cn1cncn1)C1CCCCC1 | 30.6% |
| COCC(c1cccc(C(F)(F)F)c1)N(C)C(=O)c1cccnc1 (stereo not drawn) | -34.5% |
| CCCNc1cc(C(=O)N2CCOCC2)nc(C)n1 | 34.6% |
| O=C(Cn1cccn1)N1CCC(c2nnc(-c3ccsc3)o2)CC1 | 23.55% |
| CN1CCN(C(=O)c2cc(-c3cccs3)cs2)CC1 | -11.4% |
| CCC(=O)N1CCC[C@]2(C(=O)N(C)C)CN(c3ccccn3)C[C@@H]2C1 | 34.2% |
| c1cncc(CN2CCC(c3ccnc4nccn34)C2)c1 (stereo not drawn) | 19.99% |
| CCc1c(C)nc2cc(C3CCN(Cc4ccccc4F)C3)nn2c1O (stereo not drawn) | 85.9% |
| Cn1ccnc1CN1CCOC(Cn2cccn2)C1 (stereo not drawn) | 7.08% |
| O=c1ccc2c([nH]1)CCC(NCc1ccncc1)C2 (stereo not drawn) | 11.5% |
| O=C(Cn1cccnc1=O)NC(Cc1ccsc1)c1ccccn1 (stereo not drawn) | 41.5% |
| CC(C)(C)CC(NC(=O)N1CCS(=O)(=O)CC1)C(F)(F)F (stereo not drawn) | -47.8% |
| Cc1noc([C@H]2C[C@H]3OCC[C@H]3N(Cc3ccc(F)cc3)C2)n1 | 35.7% |

| SMILES | INHIBITION |
| --- | --- |
| CCN(Cc1nccn1C)C1CCN(c2ccccc2)C1=O (stereo not drawn) | 42.6% |
| Cn1c(CN2CCOCC2)cc(=O)c(O)c1CN1CCCC1 | 6.12% |
| Cc1ccc(CN(CCCN(C)C)Cc2cnc(C)n2C)o1 | 9.93% |
| CCn1cnc(NC(=O)NCC2CCS(=O)(=O)CC2)n1 | 4.12% |
| COc1ccccc1CNC(=O)c1[nH]ncc1Cl | 46.6% |
| CNc1cc(N2CCCC2CNCc2cccnc2)ncn1 (stereo not drawn) | -3.19% |
| N#Cc1ccnc(N2CCN(CC(O)c3ccccc3)CC2)c1 (stereo not drawn) | -76.3% |
| Cc1nc([C@@H]2C[C@H]3CN(Cc4scnc4C)C[C@H]3O2)no1 | -35.2% |
| O=C(c1ccco1)N1CCc2ncnc(Oc3cccnc3)c2CC1 | 29% |
| Brc1cccnc1OC1CCNCC1 | 51% |
| COc1cccc2sc(N(C)CC(=O)NCc3nc(C)no3)nc12 | -14.9% |
| Cc1nc(C(C)NCc2cc(O)c3cccc(F)c3n2)cs1 (stereo not drawn) | -2.48% |
| O=c1c(S(=O)(=O)N2CCCC2)cccn1Cc1c(F)cccc1Cl | 7.92% |
| CCC(C(=O)NCCc1nc(C)cc(C(F)(F)F)n1)n1cccn1 (stereo not drawn) | 57% |
| Cn1cccc1CN(C(=O)Cc1cccs1)C1CC1 | 6.54% |
| Cc1nc(C2CCCN(C(=O)COCc3ccccc3)C2)no1 (stereo not drawn) | 21.5% |
| COc1ncc(-c2cc(NC3CCCC3)nc3[nH]ccc23)c(OC)n1 | 66.7% |
| CCN1C(=O)CCCC12CCCN(C(=O)c1ccncc1F)C2 (stereo not drawn) | 51.4% |
| CCOC(=O)C(C)Nc1ccc(CCN2CCOCC2)cc1 (stereo not drawn) | -30.1% |
| Cc1cccc(CN2C(=O)C[C@H]3[C@@H]2CCN3Cc2ccc(F)cc2)n1 | -4.82% |
| Cn1c(CCNc2nccnc2C#N)nc2cc(Cl)ccc21 | 32.3% |
| O=S1(=O)c2ccccc2C(O)CN1CCO (stereo not drawn) | -5.77% |
